The values that follow come from PubChem BioAssay (NCATS).

Each structure is given as a SMILES string. Inconclusive results are not listed. A number with no mark means an inactive call. Activity calls are given as the source filed them. Calls come from the whole dose curve; as a rule, active = well fitted curve in the direction sought with a large enough effect; inconclusive = small, poorly fitted or top-dose-only effect, or another doubt; inactive = no such curve, though single readings can be large; an effect the other way counts as inactive or inconclusive.

The target in experiment [1] is Rap guanine nucleotide exchange factor 3 (Homo sapiens) (UniProt O95398). Nature of the experiment: Confirmatory qHTS for antagonist of cAMP-regulated guanine nucleotide exchange factor 3 (EPAC1) (AID 1645880).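 For activity, negative = inhibition: plate controls were DMSO only for no effect and full effect of the ATA control for full effect.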 Note: nearly all actives have a fitted effect of over 55% in size. The following applies: EPAC1 Rap1B-BODIPY-GDP exchange, fluorescence; activity, negative = inhibition: at 115 µM (top of the series). The method, boiled down: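 Released BODIPY-GDP fluoresces less than Rap1-bound BODIPY-GDP; the signal is followed at 480/540 nm at 5-min intervals over 30 min, after 5 min at room temperature. Reactions contain 100 nM EPAC1, 250 nM RAP1B-BODIPY-GDP and 50 uM GDP; results are normalized to ATA and DMSO.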
In general terms: Quantitative high-throughput screening tests each substance at several concentrations.

Experiment [2] shares this target. In words: Confirmatory qHTS for agonist of cAMP-regulated guanine nucleotide exchange factor 3 (EPAC1) (AID 1645881).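 For activation: EPAC1 catalysed release of BODIPY-GDP from Rap1B seen as fluorescence loss; 100% = effect of cAMP agonist control.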 Note: nearly all actives have a fitted effect of over 75% in size.
Experiment [3] addresses Rap guanine nucleotide exchange factor 4 (Homo sapiens) (UniProt Q8WZA2). Nature of the experiment: Confirmatory qHTS for agonist of cAMP-regulated guanine nucleotide exchange factor 4 (EPAC2) (AID 1645884). For activation: % is set by controls: 0 for no effect and ±100 for the full control effect.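 Note: nucleotide exchange releases bodipy-GDP from Rap1 and this lowers its fluorescence; nearly all actives have a fitted effect of over 65% in size.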
The target is the same in experiment [4]. Nature of the experiment: Confirmatory qHTS for antagonist of cAMP-regulated guanine nucleotide exchange factor 4 (EPAC2) (AID 1645885). Note: nearly all actives have a fitted effect of over 25% in size.
Experiment [5] concerns the target Rap guanine nucleotide exchange factor 3 (Homo sapiens) (UniProt O95398). Nature of the experiment: Counterscreen qHTS for agonist of cAMP-regulated guanine nucleotide exchange factor 3 (EPAC1) (AID 1645889). For activation: % of control where 0% means no effect. Note: nearly all actives have a fitted effect of over 40% in size. Summed up: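 Rap1B-BODIPY-GDP 250 nM + GDP 50 uM; cpds 7-pt, final 9.74 nM–152 uM (activator mode) or from 7.32 nM upwards (inhibitor mode); RT; FI 480/540 nm at 5 and 30 min, then ± cAMP, reread.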
Potency is the fitted concentration of half-maximal effect.

Rap guanine nucleotide exchange factor 4 (Homo sapiens), sequence (Q8WZA2 whole entry, looked up): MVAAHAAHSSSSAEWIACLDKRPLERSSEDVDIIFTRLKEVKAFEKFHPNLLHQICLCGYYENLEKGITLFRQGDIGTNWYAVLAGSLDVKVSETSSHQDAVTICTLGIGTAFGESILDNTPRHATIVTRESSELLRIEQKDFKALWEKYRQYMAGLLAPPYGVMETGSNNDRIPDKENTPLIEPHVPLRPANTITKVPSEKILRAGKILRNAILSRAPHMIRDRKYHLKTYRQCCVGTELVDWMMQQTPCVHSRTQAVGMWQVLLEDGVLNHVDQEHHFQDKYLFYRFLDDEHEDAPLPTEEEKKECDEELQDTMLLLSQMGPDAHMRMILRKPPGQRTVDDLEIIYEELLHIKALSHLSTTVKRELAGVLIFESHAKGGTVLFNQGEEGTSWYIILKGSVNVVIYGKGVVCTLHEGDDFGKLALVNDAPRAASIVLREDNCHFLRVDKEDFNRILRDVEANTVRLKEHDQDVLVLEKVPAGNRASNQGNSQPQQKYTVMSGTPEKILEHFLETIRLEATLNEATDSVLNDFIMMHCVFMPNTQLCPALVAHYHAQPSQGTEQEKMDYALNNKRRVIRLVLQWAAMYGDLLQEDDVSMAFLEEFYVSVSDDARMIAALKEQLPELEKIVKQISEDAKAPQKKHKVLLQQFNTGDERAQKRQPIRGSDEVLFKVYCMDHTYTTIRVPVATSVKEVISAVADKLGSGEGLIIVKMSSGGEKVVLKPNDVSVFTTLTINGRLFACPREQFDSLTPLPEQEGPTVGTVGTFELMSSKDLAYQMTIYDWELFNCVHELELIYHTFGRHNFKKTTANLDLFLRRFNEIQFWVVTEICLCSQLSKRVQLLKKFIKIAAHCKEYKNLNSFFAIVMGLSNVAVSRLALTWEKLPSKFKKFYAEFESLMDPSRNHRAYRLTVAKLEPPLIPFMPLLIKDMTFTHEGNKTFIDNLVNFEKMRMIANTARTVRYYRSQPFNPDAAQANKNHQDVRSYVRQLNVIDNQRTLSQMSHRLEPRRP
Rap guanine nucleotide exchange factor 3 (Homo sapiens), sequence (O95398 whole entry, looked up): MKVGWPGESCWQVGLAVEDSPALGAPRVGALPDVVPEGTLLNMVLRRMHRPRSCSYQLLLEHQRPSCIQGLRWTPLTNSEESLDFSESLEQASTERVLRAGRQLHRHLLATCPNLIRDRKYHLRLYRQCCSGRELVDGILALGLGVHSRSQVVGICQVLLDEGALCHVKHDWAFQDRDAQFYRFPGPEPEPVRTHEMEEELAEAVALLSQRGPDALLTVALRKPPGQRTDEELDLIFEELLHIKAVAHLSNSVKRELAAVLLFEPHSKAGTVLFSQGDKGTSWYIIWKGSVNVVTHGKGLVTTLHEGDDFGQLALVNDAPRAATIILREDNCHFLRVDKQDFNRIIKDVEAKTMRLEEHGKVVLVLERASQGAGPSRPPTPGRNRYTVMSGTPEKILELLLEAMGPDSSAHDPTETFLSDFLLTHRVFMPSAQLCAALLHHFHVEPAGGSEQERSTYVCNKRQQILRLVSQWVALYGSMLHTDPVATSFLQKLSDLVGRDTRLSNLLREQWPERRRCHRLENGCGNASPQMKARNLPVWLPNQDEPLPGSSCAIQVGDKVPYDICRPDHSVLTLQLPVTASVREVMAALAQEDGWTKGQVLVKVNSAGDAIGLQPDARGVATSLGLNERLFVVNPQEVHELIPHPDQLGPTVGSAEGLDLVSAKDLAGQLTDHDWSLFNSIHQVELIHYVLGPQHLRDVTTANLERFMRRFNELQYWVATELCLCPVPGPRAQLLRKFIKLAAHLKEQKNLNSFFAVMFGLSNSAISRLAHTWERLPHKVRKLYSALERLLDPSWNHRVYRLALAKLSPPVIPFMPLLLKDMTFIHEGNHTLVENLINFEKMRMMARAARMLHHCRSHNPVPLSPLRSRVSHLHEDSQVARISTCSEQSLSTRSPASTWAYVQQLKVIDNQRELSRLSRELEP

Regarding `COc1ccc(N2CCOCC2)c(NC(=O)c2cccc3ccccc23)c1`, the Potency result in experiment [1], in experiment [2] and in experiment [4] was “inactive” throughout. Moreover, the activation in experiment [3] is 5.58% [at 17.1 µM, percent relative to cAMP agonist control]; in experiment [5], 22.6% [at 30.8 µM].

With `Cc1[nH][nH]c(=O)c1C(c1ccc(-c2ccc(Cl)c(C(=O)O)c2)o1)c1c(C)[nH][nH]c1=O`, the Potency entry in experiment [1], in experiment [2] and in experiment [4] was “inactive” each time. The activation in experiment [3] is 10.1% [at 17.1 µM, percent relative to cAMP agonist control]. Also, in experiment [5], the Potency was 11.2 µM (active).

`Cc1ccc(CNC(=O)c2c[nH]n3c(=O)c(Cc4ccc(F)cc4Cl)c(C)nc23)cc1`: the Potency in experiment [1] was 67.5 µM (active). Besides, the Potency entry in experiment [2], in experiment [3], in experiment [4] and in experiment [5] was “inactive” each time.

Consider `CC(=O)c1cc(CC(=O)N2CCc3c([nH]c4ccccc34)C2c2ccccn2)cs1` (stereo not given), for which the Potency entry in experiment [1], in experiment [2], in experiment [3], in experiment [4] and in experiment [5] was “inactive” throughout.

On to `O=S(=O)(O)c1ccc(N=NNc2ccc(Br)cc2)cc1`, for which the Potency entry in experiment [1], in experiment [2], in experiment [3] and in experiment [5] was “inactive” throughout. The Potency in experiment [4] is 26.9 µM (active).

For the compound `CCOc1ccc(CNC(=O)c2ccccc2NC(=O)c2nsc3ccccc23)cc1`, the Potency entry in experiment [1], in experiment [2], in experiment [3] and in experiment [5] was “inactive” each time. In addition, the outcome in experiment [4] was “inactive [at 12.7 µM]”.

Take `CC(C)CCn1c(Oc2ccc(Cl)cc2)nc2c1c(=O)n(C)c(=O)n2C`: the Potency entry in experiment [1], in experiment [2], in experiment [3] and in experiment [5] was “inactive” in each case. Besides, the Potency in experiment [4] was 16.9 µM (active).

Take `CCN1CCc2c(sc(NC(=O)c3ccc(S(=O)(=O)N4CCCCCC4)cc3)c2C(=O)NC)C1`: the Potency result in experiment [1], in experiment [2], in experiment [3], in experiment [4] and in experiment [5] was “inactive” in each case.

For the compound `COc1ccccc1CNC(=O)C1(C)CCN1Cc1ccc(OC(F)(F)F)cc1` (stereo not given), the Potency is 67.5 µM (active) in experiment [1] and 53.6 µM (active) in experiment [4]. For the same compound, the Potency entry in experiment [2], in experiment [3] and in experiment [5] was “inactive” throughout.

In the case of `N#CCOC(=O)[C@H](Cc1c[nH]c2ccccc12)NS(=O)(=O)c1ccc(Cl)cc1`, the results for the Potency in experiment [1] and in experiment [4] were 37.9 µM (active) and 53.6 µM (active), respectively. Further, the Potency entry in experiment [2], in experiment [3] and in experiment [5] was “inactive” in each case.

For the compound `O=C(CSc1nnnn1-c1ccccc1)Nc1ccc(Cl)cn1`, the Potency result in experiment [1], in experiment [2], in experiment [3], in experiment [4] and in experiment [5] was “inactive” throughout.

`Cn1cc(C(CO)Cc2ccccc2)c2ccccc21` (stereo not given): the Potency result in experiment [1], in experiment [2] and in experiment [4] was “inactive” throughout. The activation in experiment [3] is 4.77% [at 17.1 µM, percent relative to cAMP agonist control]; in experiment [5] it was 2.04% [at 30.8 µM].

As to `CCCCn1c(CNC(=O)C23CC4CC(CC(C4)C2)C3)nnc1SCC(=O)Nc1ccc(F)cc1`, the Potency result in experiment [1], in experiment [2], in experiment [3] and in experiment [5] was “inactive” in each case. Moreover, in experiment [4], the outcome was “inactive [at 12.7 µM]”.

As for `CCOc1nc(C)cc(C)c1S(=O)(=O)c1cccc(Cl)c1`, the Potency entry in experiment [1], in experiment [2], in experiment [3] and in experiment [5] was “inactive” in each case. Besides, in experiment [4], the Potency is 19 µM (active).

As for `Cc1ccc2oc(=O)c(/C=C(\O)c3cccs3)nc2c1`, in experiment [1], the Potency entry is “inactive”. The Potency was 100 µM (active) in experiment [2], 89.1 µM (active) in experiment [3], 23.9 µM (active) in experiment [4] and 39.8 µM (active) in experiment [5].

For `Cc1cc(C(=O)Nc2ccon2)c(C)o1`, the Potency result in experiment [1], in experiment [2], in experiment [3] and in experiment [5] was “inactive” in each case. The Potency in experiment [4] is 84.9 µM (active).

Consider `Cn1c(C(O)c2ccc(Br)cc2)nc(Cl)c1Cl` (stereo not given), for which the Potency result in experiment [1], in experiment [2] and in experiment [4] was “inactive” each time. In addition, the activation in experiment [3] is -7.53% [at 17.1 µM, percent relative to cAMP agonist control]; in experiment [5] it was 8.17% [at 30.8 µM].

Consider `Cc1cc(OC(C)C(=O)NCc2ccccn2)c2c(C)c(Cc3ccccc3)c(=O)oc2c1` (stereo not given), for which the Potency in experiment [1] is 47.8 µM (active). Moreover, the Potency entry in experiment [2], in experiment [3], in experiment [4] and in experiment [5] was “inactive” throughout.

Take `CCC(=O)N1c2ccc(S(=O)(=O)NCCc3ccc(C)cc3)cc2CC1C` (stereo not given): the Potency entry in experiment [1], in experiment [2], in experiment [3], in experiment [4] and in experiment [5] was “inactive” throughout.

Take `CC(C)(C)OC(=O)N1CCN(C(=O)c2[nH]c(C(F)(F)F)nc2-c2ccccc2)CC1`: the Potency entry in experiment [1], in experiment [2], in experiment [3], in experiment [4] and in experiment [5] was “inactive” throughout.

As for `COc1cccc(CNC(=O)COc2cc3c(c4oc(=O)cc(C)c24)CCC(C)(C)O3)c1`, the Potency result in experiment [1], in experiment [2], in experiment [3], in experiment [4] and in experiment [5] was “inactive” throughout.

Turning to `CC(C)CC1C(=O)N(Cc2cn(Cc3ccco3)nn2)CCS(=O)(=O)N1Cc1ccc(-c2ccc(F)cc2)cc1` (stereo not given), the results for the Potency in experiment [1] and in experiment [4] were 84.9 µM (active) and 21.3 µM (active), respectively. The Potency entry in experiment [2], in experiment [3] and in experiment [5] was “inactive” throughout.

Regarding `Cc1ccc2oc(=O)n(CCCOc3ccccc3Cl)c2c1`, the Potency result in experiment [1], in experiment [2], in experiment [3], in experiment [4] and in experiment [5] was “inactive” throughout.
